Assays:
[1] = tested on: HCC1937; experiment: relative cell viability, compound + RSL3, vs DMSO (fraction of DMSO control); higher = less growth inhibition; conditions: 72 h
[2] = tested on: MDA-MB-231; experiment: as above; conditions: 72 h
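Further: breast cancer cell viability read out with the CCK-8 kit after co-treatment of each compound with the ferroptosis inducer RSL3.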

| SMILES | relative cell viability [1] | relative cell viability [2] |
| --- | --- | --- |
| Cn1c2cc([S+](C)[O-])sc2c2cnn(Cc3cccc(N)c3)c(=O)c21 (centres undefined) + COC(=O)c1ccc([C@H]2c3[nH]c4ccccc4c3C[C@H](C(=O)OC)N2C(=O)CCl)cc1 [RSL3] | 0.402 | 0.677 |
| NC(CO)C(=O)O (racemic) [DL-Serine] + COC(=O)c1ccc([C@H]2c3[nH]c4ccccc4c3C[C@H](C(=O)OC)N2C(=O)CCl)cc1 [RSL3] | 0.399 | 0.594 |
| COc1ccc(-n2c(SCCCN3C(=O)c4cccc5cccc(c45)C3=O)nnc2-c2ccncc2)cc1 + COC(=O)c1ccc([C@H]2c3[nH]c4ccccc4c3C[C@H](C(=O)OC)N2C(=O)CCl)cc1 [RSL3] | 0.324 | 0.56 |
| C[C@H](CCOc1cccc(CC(=O)O)c1)N(Cc1cccc(C(F)(F)F)c1Cl)CC(c1ccccc1)c1ccccc1 [RGX-104 free Acid] + COC(=O)c1ccc([C@H]2c3[nH]c4ccccc4c3C[C@H](C(=O)OC)N2C(=O)CCl)cc1 [RSL3] | 0.333 | 0.561 |
| C=CCc1ccc(O)c(-c2cc(CC=C)ccc2O)c1 [Magnolol] + COC(=O)c1ccc([C@H]2c3[nH]c4ccccc4c3C[C@H](C(=O)OC)N2C(=O)CCl)cc1 [RSL3] | 0.789 | 0.668 |
| CC(O)(CC(=O)O)CC(=O)O [Meglutol] + COC(=O)c1ccc([C@H]2c3[nH]c4ccccc4c3C[C@H](C(=O)OC)N2C(=O)CCl)cc1 [RSL3] | 0.443 | 0.613 |
| CCCCCCCCCCCC1=C(O)C(=O)C=C(O)C1=O [Embelin] + COC(=O)c1ccc([C@H]2c3[nH]c4ccccc4c3C[C@H](C(=O)OC)N2C(=O)CCl)cc1 [RSL3] | 0.458 | 0.471 |
| CC[C@H](C)C(=O)O[C@H]1C[C@H](O)C=C2C=C[C@H](C)[C@H](CC[C@@H](O)C[C@@H](O)CC(=O)O)[C@H]21 [Pravastatin sodium] + COC(=O)c1ccc([C@H]2c3[nH]c4ccccc4c3C[C@H](C(=O)OC)N2C(=O)CCl)cc1 [RSL3] | 0.77 | 0.606 |
| O=C1C(SCCO)=C(SCCO)C(=O)c2ccccc21 + COC(=O)c1ccc([C@H]2c3[nH]c4ccccc4c3C[C@H](C(=O)OC)N2C(=O)CCl)cc1 [RSL3] | 0.388 | 0.925 |
| CN1CCN(C(=O)C2C(C(=O)O)[C@H]3CC[C@@H]2O3)CC1 (some centres undefined) + COC(=O)c1ccc([C@H]2c3[nH]c4ccccc4c3C[C@H](C(=O)OC)N2C(=O)CCl)cc1 [RSL3] | 0.313 | 0.367 |
| O=C(c1ccc(NS(=O)(=O)c2cccc3cccnc23)cc1)N1CCN(CC2CC2)CC1 [Mitapivat] + COC(=O)c1ccc([C@H]2c3[nH]c4ccccc4c3C[C@H](C(=O)OC)N2C(=O)CCl)cc1 [RSL3] | 0.558 | 0.654 |
| CCCCC[C@H](O)CC(=O)CCc1ccc(O)c(OC)c1 [6-Gingerol] + COC(=O)c1ccc([C@H]2c3[nH]c4ccccc4c3C[C@H](C(=O)OC)N2C(=O)CCl)cc1 [RSL3] | 0.298 | 0.483 |
| CC(C)(C)c1ccc(-c2nc3ccccc3[nH]2)cc1 + COC(=O)c1ccc([C@H]2c3[nH]c4ccccc4c3C[C@H](C(=O)OC)N2C(=O)CCl)cc1 [RSL3] | 0.529 | 0.399 |
| C=C(C)[C@@H]1CC[C@]2(C)CC[C@]3(C)[C@H](CC[C@@H]4[C@@]5(C)CCC(=O)C(C)(C)[C@@H]5CC[C@]43C)[C@@H]12 + COC(=O)c1ccc([C@H]2c3[nH]c4ccccc4c3C[C@H](C(=O)OC)N2C(=O)CCl)cc1 [RSL3] | 0.595 | 0.688 |
| CC1=C(/C=C/C(C)=C/C=C/C(C)=C/C=C/C=C(C)/C=C/C=C(C)/C=C/C2=C(C)C(=O)[C@@H](O)CC2(C)C)C(C)(C)C[C@H](O)C1=O [Astaxanthin] + COC(=O)c1ccc([C@H]2c3[nH]c4ccccc4c3C[C@H](C(=O)OC)N2C(=O)CCl)cc1 [RSL3] | 0.562 | 0.689 |
| N#Cc1ccc(Oc2cccc(NC(=O)Nc3ccc(Cl)c(C(F)(F)F)c3)c2)cc1 + COC(=O)c1ccc([C@H]2c3[nH]c4ccccc4c3C[C@H](C(=O)OC)N2C(=O)CCl)cc1 [RSL3] | 0.0959 | 0.216 |
| Cc1cc(C)c(S(=O)(=O)Nc2cccc(C(F)(F)F)c2)c(C)c1 + COC(=O)c1ccc([C@H]2c3[nH]c4ccccc4c3C[C@H](C(=O)OC)N2C(=O)CCl)cc1 [RSL3] | 0.504 | 0.775 |

— the supplement of paper PMC9492666
